PubChem BioAssay (NCI)
The panel holds about 79,000 compounds, 15% with a hit somewhere; the sample as a whole holds those more often. Active and inactive are the calls of the source. Cut-off read from the data, not from the text of the source: active = growth inhibition above about 70%; inactive = the rest.

Experiments:
[1] = NCI Yeast Anticancer Drug Screen. Data for the rad50 strain (AID 155);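 note: 0% = growth of vehicle-only cultures of the same strain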; conditions: S. cerevisiae rad50 strain growth inhibition, hits give high values
In short: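 Relative growth inhibition (compound vs vehicle) was measured in yeast with a defined repair-gene alteration.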

[2] = NCI Yeast Anticancer Drug Screen. Data for the mec2-1 strain (AID 157); conditions: S. cerevisiae mec2-1 strain, hits give high values
In short: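 Mutant yeast (mec2-1) grown with compound; growth inhibition relative to vehicle control reported.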

[3] = NCI Yeast Anticancer Drug Screen. Data for the sgs1 mgt1 strain (AID 161);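 note: 0% = growth of cultures given vehicle only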; conditions: S. cerevisiae sgs1 mgt1 strain, hits give high values
In short: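 Growth of a repair-deficient yeast mutant was monitored after compound treatment and expressed as inhibition relative to vehicle-treated cultures.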

[4] = NCI Yeast Anticancer Drug Screen. Data for the cln2 rad14 strain (AID 165);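 note: 0% = growth equal to vehicle treated cultures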; conditions: S. cerevisiae cln2 rad14 strain, hits give high values
In short: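 Readout is yeast growth inhibition versus vehicle-treated controls, using a strain with cln2 and rad14 alterations exposed to compound.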

[5] = NCI Yeast Anticancer Drug Screen. Data for the bub3 strain (AID 167); conditions: S. cerevisiae bub3 mutant strain, hits give high values
In short: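 Screening used yeast with an engineered genetic alteration affecting cell cycle control. Compound-exposed cultures were compared with vehicle cultures, and reduced growth was taken as inhibition.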

[6] = NCI Yeast Anticancer Drug Screen. Data for the mlh1 rad18 strain (AID 175); conditions: S. cerevisiae mlh1 rad18 strain growth inhibition, hits give high values
In short: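 Genetically defined yeast (DNA repair-deficient) exposed to compounds; growth inhibition determined relative to vehicle.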

[7] = at 5.0 µM (retest, dose inferred, filed as 0.5)
[8] = at 50.0 µM (retest, dose inferred, filed as 5.0)

Measured: growth inhibition

CCN(CC)CCOc1c(Cl)c(Cl)c(Cl)c(Cl)c1Cl
inactive: [1]; [7] 23% | [1]; [8] 62% | [2]; [7] 15% | [2]; at 50.0 µM 57.5% | [3]; [7] 20% | [4]; [7] -1% | [4]; at 50.0 µM 48.5% | [5]; [7] 1% | [5]; [8] 56% | [5]; at 50.0 µM 64.2% | [6]; [7] 7%
active: [1]; at 50.0 µM 71.7% | [2]; [8] 77% | [3]; [8] 88% | [3]; at 50.0 µM 86.8% | [4]; [8] 80% | [6]; [8] 80% | [6]; at 50.0 µM 71.8%

NNC(=S)Nc1ccccc1
active: [2]; at 50.0 µM 79.9%
inactive: [1]; [7] 3% | [1]; [8] 5% | [1]; at 50.0 µM -7.25% | [2]; [7] -3% | [2]; [8] 1% | [3]; [7] -1% | [3]; [8] 1% | [3]; at 50.0 µM -14.6% | [4]; [7] 5% | [4]; [8] -4% | [4]; at 50.0 µM -28.9% | [5]; [7] 1% | [5]; [8] -1% | [5]; at 50.0 µM 2.2% | [6]; [7] -1% | [6]; [8] 10% | [6]; at 50.0 µM 8.05%

CC(=O)O[C@H]1CC[C@]2(C)C34OC3C[C@]3(C)[C@@H](C(C)=O)CC[C@H]3[C@]43C=C[C@@]2(C1)C1C(=O)OC(=O)C13 (stereo not given in full)
inactive: [1]; [7] 10% | [1]; [8] 60% | [2]; [7] 6% | [2]; [8] 45% | [3]; [7] 5% | [3]; [8] 48% | [4]; [7] 0% | [4]; [8] 34% | [5]; [7] 2% | [5]; [8] 42% | [6]; [7] -2%
active: [1]; at 50.0 µM 88.2% | [2]; at 50.0 µM 89.9% | [3]; at 50.0 µM 75.9% | [4]; at 50.0 µM 84.2% | [5]; at 50.0 µM 92.4% | [6]; [8] 85% | [6]; at 50.0 µM 93.2%

CC1=C(C(=O)Nc2ccccc2C)C(c2ccccc2F)C(C(=O)Nc2ccccc2C)=C(C)N1
inactive: [1]; [7] 1% | [1]; [8] 6% | [1]; at 50.0 µM 29.6% | [2]; [7] 3% | [2]; [8] 8% | [2]; at 50.0 µM 41.9% | [3]; [7] -2% | [3]; [8] 6% | [3]; at 50.0 µM 6.6% | [4]; [7] -2% | [4]; [8] -6% | [4]; at 50.0 µM -23.1% | [5]; [7] 1% | [5]; [8] 2% | [5]; at 50.0 µM 20.2% | [6]; [7] 1% | [6]; [8] 8% | [6]; at 50.0 µM 47.7%

CC(=O)Oc1c2ccccc2c(C)c2c1ccc1ccccc12
active: [1]; [8] 93% | [1]; at 50.0 µM 96% | [2]; [7] 84% | [2]; [8] 92% | [2]; at 50.0 µM 95% | [3]; [7] 89% | [3]; [8] 93% | [3]; at 50.0 µM 96% | [4]; [8] 92% | [4]; at 50.0 µM 94.2% | [5]; [8] 93% | [5]; at 50.0 µM 96.7% | [6]; [7] 91% | [6]; [8] 90% | [6]; at 50.0 µM 91.8%
inactive: [1]; [7] 65% | [4]; [7] 49% | [5]; [7] 37%

O=C(c1ccc(Cl)cc1)c1ccc(OCCCOc2ccc(C(=O)c3ccc(Cl)cc3)cc2)cc1
inactive: [1]; [7] -14% | [1]; [8] -32% | [1]; at 50.0 µM 17.5% | [2]; [7] -13% | [2]; [8] 2% | [2]; at 50.0 µM -16.1% | [3]; [7] -18% | [3]; [8] -4% | [3]; at 50.0 µM -2.15% | [4]; [7] -30% | [4]; [8] -7% | [4]; at 50.0 µM 38.1% | [5]; [7] -14% | [5]; [8] -14% | [5]; at 50.0 µM -14.6% | [6]; [7] -22% | [6]; [8] -26% | [6]; at 50.0 µM -1.7%

O=C(Nc1ccccc1O)/C(Cl)=C/Cl
active: [1]; [8] 95% | [1]; at 50.0 µM 98.2% | [2]; [8] 97% | [2]; at 50.0 µM 97.8% | [3]; [8] 96% | [3]; at 50.0 µM 78.8% | [4]; [8] 95% | [4]; at 50.0 µM 93.5% | [5]; [8] 96% | [5]; at 50.0 µM 94.8% | [6]; [8] 96% | [6]; at 50.0 µM 99.3%
inactive: [1]; [7] -153% | [2]; [7] -47% | [3]; [7] -57% | [4]; [7] -67% | [5]; [7] -63% | [6]; [7] -134%

Cc1nc(C(N)=S)sc1C(=O)C/C(=N/N)C(=O)Nc1cccc(Cl)c1C
inactive: [1]; [7] 8% | [1]; [8] 24% | [1]; at 50.0 µM 26.1% | [2]; [7] -5% | [2]; [8] 14% | [2]; at 50.0 µM 29.6% | [3]; [7] -7% | [3]; [8] 23% | [3]; at 50.0 µM -4.95% | [4]; [7] -28% | [4]; [8] -15% | [4]; at 50.0 µM -15.2% | [5]; [7] 5% | [5]; [8] 23% | [5]; at 50.0 µM 6.25% | [6]; [7] 11% | [6]; [8] 7% | [6]; at 50.0 µM 37.1%

ClC1(Cl)c2ccccc2-c2ccccc21
inactive: [1]; [7] -147% | [1]; [8] -36% | [1]; at 50.0 µM 7.55% | [2]; [7] -51% | [2]; [8] -40% | [2]; at 50.0 µM -4.1% | [3]; [7] -59% | [3]; [8] -49% | [3]; at 50.0 µM -7.05% | [4]; [7] -55% | [4]; [8] -54% | [4]; at 50.0 µM 43.4% | [5]; [7] -67% | [5]; [8] -55% | [5]; at 50.0 µM -21% | [6]; [7] -115% | [6]; [8] -79% | [6]; at 50.0 µM -2.85%

CC(c1ccccc1C(=O)O)c1cccc2ccccc12 (stereo not given)
active: [1]; [8] 89% | [1]; at 50.0 µM 87.3% | [2]; [8] 91% | [2]; at 50.0 µM 92.3% | [3]; [8] 90% | [3]; at 50.0 µM 83.3% | [4]; [8] 98% | [4]; at 50.0 µM 97.5% | [5]; [8] 88% | [5]; at 50.0 µM 91.5% | [6]; [8] 92% | [6]; at 50.0 µM 92.8%
inactive: [1]; [7] 4% | [2]; [7] -3% | [3]; [7] 6% | [4]; [7] 6% | [5]; [7] -7% | [6]; [7] -12%
